# From PubChem BioAssay (EPA / NIEHS)
# Calls of active or inactive are those of the source. How the source made its calls: active means hit-call score of the fitted dose curve at least 0.9, where 1 is the maximum; inactive means score below 0.9.
# What was measured:
# [1] = ATG_E_Box_CIS: Attagene CIS-FACTORIAL HepG2 Assay for human Enhancer Box (E-box) (AID 2282936); conditions: HepG2 E-box cis-reporter transcription, actives raise or lower the signal
# Outline: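 Transiently transfected HepG2, endogenous TF-driven reporters, 24 h dosing. Readout: RT-PCR plus capillary electrophoresis of fluorescent reporter fragments. Gain or loss of signal fitted bidirectionally against DMSO baseline.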
# [2] = ATG_M_61_CIS: Attagene CIS-FACTORIAL HepG2 Assay for M61 Transcription Factor (Internal Marker) (AID 2282937); conditions: HepG2 Attagene CIS-FACTORIAL M61 internal marker reporter; actives raise or lower the signal
# Outline: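 Background-control endpoint: HepG2 cells with cis-regulated reporter constructs, 24 h exposure, reporter mRNA detected via fluorescent primer extension and capillary electrophoresis; values from bidirectional fitting with DMSO baseline.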
# [3] = ATG_EGR_CIS: Attagene CIS-FACTORIAL HepG2 Assay for human Early Growth Response 1 (EGR1) (AID 2282938); conditions: HepG2 Attagene CIS-FACTORIAL EGR reporter mRNA; actives raise or lower the signal
# Outline: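 Endpoint derived by bidirectional fitting versus DMSO vehicle. Method: cis-promoter reporter units transfected into HepG2, 24 h dosing, RNA isolation, RT-PCR with 6-FAM primer extension and HpaI digestion, then capillary electrophoresis fluorescence detection.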
# [4] = ATG_M_19_CIS: Attagene CIS-FACTORIAL HepG2 Assay for M19 Transcription Factor (Internal Marker) (AID 2282939); conditions: HepG2 Attagene CIS-FACTORIAL M19 internal marker reporter; actives raise or lower the signal
# Outline: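 Background-control endpoint from a multiplexed HepG2 reporter panel. Cells carrying cis-regulated reporter constructs are treated 24 h, then reporter transcripts are amplified, fluorescently labelled and sized by capillary electrophoresis. DMSO defines baseline.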
# [5] = ATG_ERE_CIS: Attagene CIS-FACTORIAL HepG2 Assay for Estrogen Response Element (ERE) (AID 2282940); conditions: HepG2 ERE cis-reporter, Attagene RNA transcript; actives raise or lower the signal
# Outline: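 Cells used were human hepatoma HepG2, transfected with multiple reporter transcription units under cis-regulatory promoters. Reporter mRNA, read 24 h post-dosing via fluorescent RT-PCR products on capillary electrophoresis, was fitted bidirectionally relative to DMSO.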
# [6] = ATG_Ets_CIS: Attagene CIS-FACTORIAL HepG2 Assay for human Erythroblast Transformation Specific (ETS) (AID 2282941); conditions: HepG2 ETS cis-reporter transcription, actives raise or lower the signal
# Outline: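 Multiplexed reporter transcript profiling: HepG2, 24 h treatment, total RNA to cDNA, PCR, 6-FAM labelling, HpaI cut, capillary electrophoresis. Gain- or loss-of-signal fitted against DMSO.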
# [7] = biological target: Hepatocyte nuclear factor 3-beta (Homo sapiens) (UniProt Q9Y261); experiment: ATG_FoxA2_CIS: Attagene CIS-FACTORIAL HepG2 Assay for human Forkhead box A2 (FOXA2) (AID 2282942); conditions: HepG2 cis-reporter transcription factor activity, 24 h; actives raise or lower the signal
# Outline: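 Measured: reporter mRNA induction or loss in HepG2 transiently carrying multiple cis-regulated reporter units, 24 h after dosing. Quantified by RT-PCR plus capillary electrophoresis, normalised to DMSO.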
# [8] = ATG_FoxO_CIS: Attagene CIS-FACTORIAL HepG2 Assay for human Forkhead box O (FoxO) (AID 2282943); conditions: HepG2 Attagene cis-reporter, FoxO element, mRNA; actives raise or lower the signal
# Outline: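 Transfected HepG2 reporter cells exposed to test chemical for 24 h; reporter RNA measured by reverse transcription, PCR and fluorescent capillary electrophoresis; curves fitted for increases and decreases against DMSO.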
# [9] = ATG_GATA_CIS: Attagene CIS-FACTORIAL HepG2 Assay for human GATA Binding Protein (AID 2282944); conditions: HepG2 GATA cis-element reporter, Attagene multiplex mRNA; actives raise or lower the signal
# Outline: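 Endogenous transcription factor activity was captured through cis-promoter-driven reporters in transfected HepG2 cells. After 24 h exposure, reporter transcripts were quantified by RT-PCR with fluorescent capillary electrophoresis, and responses fitted both directions against DMSO.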
# [10] = ATG_GLI_CIS: Attagene CIS-FACTORIAL HepG2 Assay for human Zinc Finger Protein GLI1 (AID 2282945); conditions: HepG2, Attagene cis-factorial reporter mRNA, GLI element; actives raise or lower the signal
# Outline: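 Transiently transfected HepG2 cells report endogenous transcription factor activity via cis-element-driven reporter units. After 24 h compound exposure, reporter mRNA was measured by RT-PCR with capillary electrophoresis; bidirectional fitting against DMSO baseline.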
# [11] = biological target: Bile acid receptor (Homo sapiens) (UniProt Q96RI1); experiment: ATG_IR1_CIS: Attagene CIS-FACTORIAL HepG2 Assay for human Nuclear Receptor Subfamily 1 Group H Member 4 (NR1H4), IR1 submotif (AID 2282946); conditions: IR1 reporter transcription, actives raise or lower the signal
# Outline: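 Fluorescence of capillary-separated, HpaI-digested RT-PCR reporter products gave IR1-element mRNA induction in HepG2 cells 24 h after dosing. Endogenous transcription factors drove the cis-regulated reporters; activity was fitted bidirectionally against DMSO.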
# [12] = ATG_GRE_CIS: Attagene CIS-FACTORIAL HepG2 Assay for human Glucocorticoid Response Elements (GRE) (AID 2282947); conditions: HepG2 GRE cis-reporter, Attagene multiplex mRNA; actives raise or lower the signal
# Outline: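 Read-out: fluorescent reporter-transcript fragments separated by capillary electrophoresis after RT-PCR. Transiently transfected HepG2 cells carrying cis-element-driven reporter units were dosed for 24 h; gain or loss of signal fitted against DMSO control.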
# [13] = ATG_ISRE_CIS: Attagene CIS-FACTORIAL HepG2 Assay for human Interferon Regulatory Factor 1 (IRF1) binding to an Interferon-Stimulated Response Element (ISRE) (AID 2282948); conditions: HepG2 ISRE cis-reporter (Attagene), mRNA transcription readout; actives raise or lower the signal
# Outline: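 Signal reflects induction or loss of ISRE-linked reporter mRNA in transiently transfected HepG2 cells after a 24 h treatment, detected by fluorescent RT-PCR fragments on capillary electrophoresis and normalised to DMSO.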
# [14] = ATG_M_32_CIS: Attagene CIS-FACTORIAL HepG2 Assay for M32 Transcription Factor (Internal Marker) (AID 2282949); conditions: HepG2 Attagene cis-factorial M32 reporter, mRNA; actives raise or lower the signal;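 further: background control marker of the multiplexed CIS panel rather than a real target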
# Outline: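 Using DMSO as baseline, bidirectional curve fits were applied to reporter mRNA signals. These came from transiently transfected HepG2 cells exposed for 24 h, with RNA analysed by RT-PCR, FAM primer extension, HpaI digestion and CE.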
# [15] = ATG_M_06_CIS: Attagene CIS-FACTORIAL HepG2 Assay for M06 Transcription Factor (Internal Marker) (AID 2282950); conditions: HepG2 Attagene CIS-FACTORIAL M06 internal marker reporter; actives raise or lower the signal
# Outline: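 Steps: transfect HepG2 with multiplexed cis-element reporter constructs; dose chemical 24 h; extract RNA with DNase treatment; reverse-transcribe, PCR-amplify, 6-FAM label, HpaI digest; separate fragments by capillary electrophoresis. Activity fitted both directions versus DMSO.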
# [16] = biological target: Hypoxia-inducible factor 1-alpha (Homo sapiens) (UniProt Q16665); experiment: ATG_HIF1a_CIS: Attagene CIS-FACTORIAL HepG2 Assay for human Hypoxia Inducible Factor 1 (HIF1A) (AID 2282951); conditions: HepG2 Attagene cis-factorial HIF1a reporter transcription; actives raise or lower the signal
# Outline: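 Dosed 24 h, transfected HepG2 cells yielded total RNA whose reporter transcripts were RT-PCR-amplified and sized by capillary electrophoresis using fluorescent labelling; DMSO defined baseline, with gain and loss of signal both fitted.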
# [17] = biological target: Hepatocyte nuclear factor 6 (Homo sapiens) (UniProt Q9UBC0); experiment: ATG_HNF6_CIS: Attagene CIS-FACTORIAL HepG2 Assay for human Hepatocyte Nuclear Factor 6 (HNF6) (AID 2282952); conditions: HepG2 Attagene cis-factorial HNF6 reporter transcription; actives raise or lower the signal
# Outline: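 Endogenous transcription factor activity in human HepG2 liver cells was captured through cis-regulated reporter constructs. After 24 h treatment, reporter mRNA was measured by RT-PCR with capillary electrophoresis, and activity was fitted in both directions relative to DMSO.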
# [18] = biological target: Heat shock factor protein 1 (Homo sapiens) (UniProt Q00613); experiment: ATG_HSE_CIS: Attagene CIS-FACTORIAL HepG2 Assay for human Heat Shock Transcription Factor 1 (HSE) (AID 2282953); conditions: HepG2 HSE cis-reporter, Attagene RNA transcription; actives raise or lower the signal
# Outline: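 Cells were transfected with cis-element-driven reporter constructs, dosed for 24 h, then total RNA was reverse-transcribed and reporter cDNA amplified, FAM-labelled and digested with HpaI. Fragments were resolved by capillary electrophoresis; gain or loss was fitted against DMSO.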
# [19] = ATG_PBREM_CIS: Attagene CIS-FACTORIAL HepG2 Assay for human Phenobarbital-responsive Enhancer Module (PBREM) (AID 2282955); conditions: HepG2 PBREM cis-reporter, Attagene multiplexed transcription; actives raise or lower the signal
# Outline: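 Transfected liver-derived HepG2 cells exposed 24 h; PBREM reporter transcript quantified via RT-PCR and capillary electrophoresis, with activity in either direction referenced to DMSO.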
# [20] = ATG_MRE_CIS: Attagene CIS-FACTORIAL HepG2 Assay for human Metal Responsive Element (MRE) (AID 2282954); conditions: HepG2 MRE cis-reporter transcription, Attagene multiplex; actives raise or lower the signal
# Outline: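 RT-PCR/capillary electrophoresis readout of reporter mRNA, 24 h post-dosing, in HepG2 cells transfected with multiplexed cis-regulated reporter constructs. Gain or loss of signal fitted bidirectionally against DMSO baseline.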
# Chain of Heat shock factor protein 1 (Homo sapiens) (Q00613 whole entry, looked up, the tested form may be a part): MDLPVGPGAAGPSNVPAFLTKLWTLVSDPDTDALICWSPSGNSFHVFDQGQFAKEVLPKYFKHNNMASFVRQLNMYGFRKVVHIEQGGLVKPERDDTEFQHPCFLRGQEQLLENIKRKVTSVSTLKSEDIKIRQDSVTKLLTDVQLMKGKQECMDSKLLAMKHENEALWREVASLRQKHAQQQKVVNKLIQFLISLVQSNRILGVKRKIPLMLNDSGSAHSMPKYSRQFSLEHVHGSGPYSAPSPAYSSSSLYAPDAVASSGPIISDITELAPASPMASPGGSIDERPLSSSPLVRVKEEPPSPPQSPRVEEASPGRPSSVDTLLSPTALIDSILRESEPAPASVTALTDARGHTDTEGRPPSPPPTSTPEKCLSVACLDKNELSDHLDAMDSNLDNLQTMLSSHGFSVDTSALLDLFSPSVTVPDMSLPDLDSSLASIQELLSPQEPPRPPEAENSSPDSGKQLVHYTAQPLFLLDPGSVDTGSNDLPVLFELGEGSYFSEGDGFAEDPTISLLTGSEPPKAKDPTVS
# Chain of Bile acid receptor (Homo sapiens) (Q96RI1 whole entry, looked up): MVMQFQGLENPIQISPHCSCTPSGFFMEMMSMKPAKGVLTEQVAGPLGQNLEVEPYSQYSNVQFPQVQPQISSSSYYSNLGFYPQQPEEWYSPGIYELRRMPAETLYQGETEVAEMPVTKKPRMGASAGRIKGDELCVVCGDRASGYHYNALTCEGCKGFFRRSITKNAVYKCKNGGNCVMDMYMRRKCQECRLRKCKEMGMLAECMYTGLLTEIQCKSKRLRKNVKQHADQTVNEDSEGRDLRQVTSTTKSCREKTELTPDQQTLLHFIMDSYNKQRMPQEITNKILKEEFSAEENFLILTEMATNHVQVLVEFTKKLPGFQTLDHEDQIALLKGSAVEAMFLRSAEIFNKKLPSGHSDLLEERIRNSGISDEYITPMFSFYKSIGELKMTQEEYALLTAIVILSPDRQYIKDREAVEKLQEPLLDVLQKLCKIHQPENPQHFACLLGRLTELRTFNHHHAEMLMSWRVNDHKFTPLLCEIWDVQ
# Chain of Hypoxia-inducible factor 1-alpha (Homo sapiens) (Q16665 whole entry, looked up): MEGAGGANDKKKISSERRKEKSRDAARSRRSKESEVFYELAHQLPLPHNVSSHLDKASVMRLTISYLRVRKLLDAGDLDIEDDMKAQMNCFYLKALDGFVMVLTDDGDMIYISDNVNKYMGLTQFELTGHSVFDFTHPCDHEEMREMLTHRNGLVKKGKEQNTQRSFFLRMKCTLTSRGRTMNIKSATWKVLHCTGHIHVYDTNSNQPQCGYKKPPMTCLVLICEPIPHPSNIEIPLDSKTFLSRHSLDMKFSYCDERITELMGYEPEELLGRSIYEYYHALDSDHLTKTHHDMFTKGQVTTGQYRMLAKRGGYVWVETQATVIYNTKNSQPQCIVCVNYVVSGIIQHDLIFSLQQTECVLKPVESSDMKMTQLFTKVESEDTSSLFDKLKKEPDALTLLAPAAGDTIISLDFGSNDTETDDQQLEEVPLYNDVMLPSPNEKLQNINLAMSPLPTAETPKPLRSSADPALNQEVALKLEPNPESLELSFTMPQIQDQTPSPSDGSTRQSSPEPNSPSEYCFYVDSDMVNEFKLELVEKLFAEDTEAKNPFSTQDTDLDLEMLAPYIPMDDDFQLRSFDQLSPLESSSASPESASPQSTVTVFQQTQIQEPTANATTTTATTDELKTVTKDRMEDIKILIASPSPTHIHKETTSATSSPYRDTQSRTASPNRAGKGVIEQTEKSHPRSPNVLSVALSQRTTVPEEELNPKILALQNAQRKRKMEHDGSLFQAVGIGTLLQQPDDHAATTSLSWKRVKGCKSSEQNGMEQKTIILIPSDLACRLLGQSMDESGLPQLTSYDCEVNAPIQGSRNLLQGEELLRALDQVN
# Chain of Hepatocyte nuclear factor 3-beta (Homo sapiens) (Q9Y261 whole entry, looked up): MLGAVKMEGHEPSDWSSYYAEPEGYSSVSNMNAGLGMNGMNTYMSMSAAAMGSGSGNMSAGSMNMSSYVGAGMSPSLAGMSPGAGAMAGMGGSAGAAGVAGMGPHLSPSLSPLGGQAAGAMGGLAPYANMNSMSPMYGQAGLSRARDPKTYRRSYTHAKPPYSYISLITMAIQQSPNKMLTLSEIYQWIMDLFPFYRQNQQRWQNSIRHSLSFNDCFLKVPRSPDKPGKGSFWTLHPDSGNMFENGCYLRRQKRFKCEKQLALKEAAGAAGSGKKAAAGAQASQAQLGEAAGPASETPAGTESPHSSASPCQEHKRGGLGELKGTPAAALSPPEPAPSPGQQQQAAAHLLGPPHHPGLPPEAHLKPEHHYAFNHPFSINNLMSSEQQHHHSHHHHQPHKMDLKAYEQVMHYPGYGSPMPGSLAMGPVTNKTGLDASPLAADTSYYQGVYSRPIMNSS
# Chain of Hepatocyte nuclear factor 6 (Homo sapiens) (Q9UBC0 whole entry, looked up): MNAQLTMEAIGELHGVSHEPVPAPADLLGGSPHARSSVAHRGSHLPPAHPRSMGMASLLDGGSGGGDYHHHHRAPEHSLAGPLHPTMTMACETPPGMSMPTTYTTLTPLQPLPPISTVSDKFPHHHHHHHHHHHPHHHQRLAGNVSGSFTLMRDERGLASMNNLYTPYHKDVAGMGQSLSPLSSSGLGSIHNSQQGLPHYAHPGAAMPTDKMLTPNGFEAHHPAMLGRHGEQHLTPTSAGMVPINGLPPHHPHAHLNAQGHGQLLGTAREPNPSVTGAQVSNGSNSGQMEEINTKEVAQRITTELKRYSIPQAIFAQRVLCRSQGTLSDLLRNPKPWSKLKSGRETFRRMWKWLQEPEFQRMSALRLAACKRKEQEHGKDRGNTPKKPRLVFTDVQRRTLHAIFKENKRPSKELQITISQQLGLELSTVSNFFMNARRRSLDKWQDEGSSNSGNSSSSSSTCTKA
smiles,measurement,setting,value
O=C(O)CN(CC(=O)O)CC(=O)O,outcome,[1],inactive
same,outcome,[2],inactive
same,outcome,[3],inactive
same,outcome,[4],inactive
same,outcome,[5],inactive
same,outcome,[6],inactive
same,outcome,[7],inactive
same,outcome,[8],inactive
same,outcome,[9],inactive
same,outcome,[10],inactive
same,outcome,[11],inactive
same,outcome,[12],inactive
same,outcome,[13],inactive
same,outcome,[14],inactive
same,outcome,[15],inactive
same,outcome,[16],inactive
same,outcome,[17],inactive
same,outcome,[18],inactive
same,outcome,[19],inactive
O=C(N[C@@H](c1ccccc1)[C@@H]1CCCCN1)c1cccc(C(F)(F)F)c1Cl,outcome,[1],inactive
same,outcome,[2],inactive
same,AC50,[3],25.7 µM (active)
same,outcome,[4],inactive
same,outcome,[5],inactive
same,AC50,[6],33 µM (active)
same,outcome,[7],inactive
same,outcome,[8],inactive
same,outcome,[9],inactive
same,AC50,[10],55.9 µM (active)
same,outcome,[11],inactive
same,outcome,[12],inactive
same,outcome,[13],inactive
same,outcome,[14],inactive
same,outcome,[15],inactive
same,AC50,[16],16.6 µM (active)
same,AC50,[17],62.1 µM (active)
same,AC50,[18],52.4 µM (active)
same,outcome,[19],inactive
CCCCc1nc2cccnc2n1Cc1ccc(-c2ccccc2-c2nnn[nH]2)cc1,outcome,[1],inactive
same,outcome,[2],inactive
same,outcome,[3],inactive
same,outcome,[4],inactive
same,outcome,[5],inactive
same,outcome,[6],inactive
same,outcome,[7],inactive
same,outcome,[8],inactive
same,outcome,[9],inactive
same,outcome,[10],inactive
same,outcome,[11],inactive
same,outcome,[12],inactive
same,outcome,[13],inactive
same,outcome,[15],inactive
same,outcome,[16],inactive
same,outcome,[17],inactive
same,outcome,[18],inactive
same,outcome,[19],inactive
CC(C)c1cccc(C(C)C)c1,outcome,[1],inactive
same,outcome,[2],inactive
same,outcome,[3],inactive
same,outcome,[4],inactive
same,outcome,[5],inactive
same,outcome,[6],inactive
same,outcome,[7],inactive
same,outcome,[8],inactive
same,outcome,[9],inactive
same,outcome,[10],inactive
same,outcome,[11],inactive
same,outcome,[12],inactive
same,outcome,[13],inactive
same,outcome,[15],inactive
same,outcome,[16],inactive
same,outcome,[17],inactive
same,outcome,[18],inactive
same,outcome,[20],inactive
Oc1ccc(O)cc1,outcome,[1],inactive
same,outcome,[2],inactive
same,outcome,[3],inactive
same,outcome,[4],inactive
same,AC50,[5],35.6 µM (active)
same,outcome,[6],inactive
same,outcome,[7],inactive
same,outcome,[8],inactive
same,outcome,[9],inactive
same,outcome,[10],inactive
same,outcome,[12],inactive
same,outcome,[13],inactive
same,outcome,[14],inactive
same,outcome,[15],inactive
same,outcome,[17],inactive
same,outcome,[18],inactive
same,outcome,[19],inactive
CCCCCCCCCC[N+](C)(C)[O-],outcome,[1],inactive
same,outcome,[2],inactive
same,outcome,[3],inactive
same,outcome,[4],inactive
same,outcome,[5],inactive
same,outcome,[6],inactive
same,outcome,[7],inactive
same,outcome,[8],inactive
same,outcome,[9],inactive
same,outcome,[10],inactive
same,outcome,[12],inactive
same,outcome,[13],inactive
same,outcome,[15],inactive
same,outcome,[16],inactive
same,outcome,[17],inactive
same,outcome,[18],inactive
same,outcome,[20],inactive
O=[Si]=O,outcome,[1],inactive
same,outcome,[2],inactive
same,outcome,[3],inactive
same,outcome,[4],inactive
same,outcome,[5],inactive
same,outcome,[6],inactive
same,outcome,[7],inactive
same,outcome,[8],inactive
same,outcome,[9],inactive
same,outcome,[10],inactive
same,outcome,[12],inactive
same,outcome,[13],inactive
same,outcome,[14],inactive
same,outcome,[15],inactive
same,outcome,[16],inactive
same,outcome,[17],inactive
same,outcome,[18],inactive
